Bioassay records from PubChem BioAssay.
VACV Venus inh: qHTS for Stage-Specific Inhibitors of Vaccinia Orthopoxvirus: Venus Reporter Primary qHTS; Potency, µM (series often up to 36.5 µM), for the others: top-dose activity change, negative = inhibition, hits mostly inhibitors; 330,000 compounds, 0.46% hits; AID 720580, 2013; Vaccinia virus Venus reporter expression, fluorescence; calls by dose curve; tested in A549 cells; further: on the % scale 0 is the no-effect control and ±100 the full control effect; nearly all actives have a fitted effect of over 30% in size
Pf growth 96h: Primary qHTS for delayed death inhibitors of the malarial parasite plastid, 96 hour incubation; P. falciparum luciferase reporter growth, 96 h; Potency, µM (top dose mostly 28.7 µM), for inactives: top-dose activity change, negative = inhibition, hits mostly inhibitors; 320,000 compounds, 6.9% hits; AID 504834, 2011; further: on the % scale 0 is the no-effect control and ±100 the full control effect
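Infected RBCs, 2% Hct / 0.05% parasitemia final; luciferase-reporter P. falciparum; cpd 96 h, 37 C, 5% CO2; luciferase detection reagent; luminescence.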
HCV inh: qHTS Assay for Inhibitors of Hepatitis C Virus (HCV). Huh7.5.1 HCVcc-Cre infection, luciferase reporter, 44 h. Potency, µM (doses to about 41.8 µM), without a hit: at the top dose activity change, negative = inhibition, most hits filed as inhibitors. 340,000 compounds, 3.4% hits; further: on the % scale 0 is the no-effect control and ±100 the full control effect
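Luciferase read-out (15 sec integration) after a 15 min room-temperature substrate step quantifies HCVcc-Cre infection. Cells, 1,000 per well, had compound added 4 h post-plating, then virus at ~0.5 moi, and were cultured 44 h.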
Pf growth 48h: Primary qHTS for delayed death inhibitors of the malarial parasite plastid, 48 hour incubation | P. falciparum luciferase growth in erythrocytes, 48 h | Potency, µM (doses to about 28.7 µM), without a hit: top-dose activity change, negative = inhibition, most hits filed as inhibitors | 310,000 compounds, 5.9% hits; further: on the % scale 0 is the no-effect control and ±100 the full control effect
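Luciferase-expressing P. falciparum in infected erythrocytes (2% hematocrit, 0.1% parasitemia final) in RPMI 1640/0.5% Albumax were exposed to compound for 48 hours at 37 C, 5% CO2; growth read as luminescence.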
NS1 function inh: qHTS Assay for Inhibitors of Influenza NS1 Protein Function. Potency, µM (doses to about 46.1 µM), inactives show at the top dose activity, positive = more growth. 270,000 compounds, 0.4% hits. AID 2326, 2010; calls by dose curve; further: actives are rising curves; nearly all actives have a fitted effect of over 50% in size
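A cell-based growth assay was used: compounds that relieve NS1-induced slow growth of budding yeast raise OD600. Assay medium was yeast nitrogen base with ammonium sulphate and -URA supplement, pH 6.0, with 2% galactose.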
Vaccinia mCherry: qHTS for Stage-Specific Inhibitors of Vaccinia Orthopoxvirus: mCherry Reporter Primary qHTS; Vaccinia virus mCherry reporter infection, fluorescence; AID 720579, 2013; 310,000 compounds, 0.63% hits; Potency, µM (titrated, usually from 36.5 µM), for the others: top-dose activity change, negative = inhibition, actives largely listed as inhibitors; calls by dose curve; tested in A549 cells; further: on the % scale 0 is the no-effect control and ±100 the full control effect; nearly all actives have a fitted effect of over 35% in size
Starred values were filed as active, the others as inactive; i = inactive; ? = inconclusive; nt = no result shown; [ ] = dose if it differs, or a comment. Shown are actives, neighbours in structure and some others; about 11% of the full set was active somewhere. Unless noted, the call rests on the fitted dose curve; in most records, active means well fitted inhibition curve with a large enough effect; inconclusive means small, poorly fitted or top-dose-only effect, or another doubt; inactive means no such curve, though single readings can be large or run the other way. Potency means the concentration at half of the fitted maximal effect.

SMILES	VACV Venus inh	Pf growth 96h	HCV inh	Pf growth 48h	NS1 function inh	Vaccinia mCherry
CCOc1ccc(S(=O)(=O)N2CCOCC2)cc1NC(=O)CN1C(=O)NC(C)(c2ccc(C)cc2)C1=O (configuration not stated)	-4.2%	?	?	10.4µM*	nt	-19.1%
CC1Cc2nc(SCC(=O)NCc3ccccc3)n(Cc3ccccc3)c(=O)c2S1 (configuration not stated)	-3.8%	?	?	?	-1.1%	-23.5%
COc1ccc(C(O)(C2CCCCC2)C(CN2CCOCC2)c2ccccc2)cc1 (configuration not stated)	nt	-3.2%	-20.2%	?	-10.7%	nt
O=C(NCCC1=CCCCC1)c1ccc2c(c1)N(Cc1ccccc1)C(=O)CS2	nt	5.86µM*	?	nt	13.4%	nt
CCOC(=O)C(=O)Nc1c(C(=O)Nc2cccc(F)c2)oc2ccccc12	-5.9%	nt	nt	nt	nt	-17.0%
CN(C(=O)COC(=O)/C=C/c1cn(-c2ccccc2)nc1-c1ccc2c(c1)OCCO2)C1CCS(=O)(=O)C1 (configuration not stated)	-11.5%	11.7µM*	?	?	nt	-7.3%
O=C(NCC(c1ccco1)N1CCCC1)c1ccc(-n2cccn2)cc1 (configuration not stated)	-13.2%	nt	?	nt	nt	i
Cc1ccc(NNC(=O)c2ccno2)cc1C	-25.4%	18.2%	?	-1.7%	-59.1%	-7.1%
Cc1cccc(C)c1NC(=S)NN(Cc1ccccc1)c1ccccc1	-3.6%	4.65µM*	-13.0%	nt	13.3%	-6.8%
CCOC(=O)C(C)Sc1nnc(Cc2cc(=O)[nH]c(=O)[nH]2)n1-c1ccc(OCC)cc1 (configuration not stated)	5.8%	9.28µM*	13.5%	nt	4.9%	6.2%
CCOc1nc(Nc2ccc(OC)cc2)nc(OCC)n1	-19.1%	nt	?	-12.4%	-10.8%	?
Cc1cc(NC(=O)CSc2nnc(-c3ccccc3F)n2C)no1	nt	-30.0%	-8.8%	-2.7%	nt	nt
COc1ccc(C2C(C#N)=C(SC)NC3=C2C(=O)CC(C)(C)C3)cc1 (configuration not stated)	-7.6%	21.5%	6.4%	?	-8.0%	-7.4%
CCOC(=O)c1nn(-c2ccccc2C)c(=O)c2c(N)scc12	-15.9%	20.9%	?	0.3%	nt	-17.4%
COc1ccc(-c2nc(CN3CCC(C(=O)N4CCOCC4)CC3)c(C)o2)c(OC)c1	-11.0%	10.6%	17.1%	6.8%	10.7%	-10.7%
Cc1nnc(N/N=C/c2ccc(-c3ccccc3F)o2)n1N	28.2µM*	17.4%	3.7%	30.4%	nt	?
COc1ccc(C(C(=O)NC2CCCC2)N(C(=O)CNC(=O)c2ccco2)c2cccnc2)cc1 (configuration not stated)	-7.2%	-6.2%	-1.6%	-1.6%	20.4%	-2.7%
CC(C)(C)NC(=O)CSc1nc(O)cc(=O)n1-c1ccccc1F	nt	42.5%	21.9%	2.62µM*	?	nt
CNC(=S)N(CCc1c(C)[nH]c2ccc(C)cc12)Cc1cccs1	nt	?	10µM*	?	nt	nt
COc1cccc(CN2C(=O)C3CCCN3c3ccc(S(=O)(=O)N4CCOCC4)cc32)c1 (configuration not stated)	nt	1.17µM*	nt	1.04µM*	8.0%	nt
CCOC(=O)c1cccc(NC(=O)c2ccc(NC(=O)C3CCCO3)cc2)c1 (configuration not stated)	-12.4%	7.38µM*	-25.3%	?	-1.2%	-19.1%
c1ccc(-c2ccncn2)cc1	6.8%	nt	10.7%	nt	nt	-13.9%
Fc1ccccc1N1CCN(C(c2ccccn2)c2nnnn2C2CCCCC2)CC1 (configuration not stated)	-13.2%	-5.8%	5.2%	10.4µM*	-57.3%	i
CCN(CC(=O)Nc1ccccc1C(F)(F)F)C(=O)Cc1sc(C)nc1-c1ccc(F)cc1	-8.2%	?	-22.4%	14.7µM*	nt	-14.8%
Cc1cc2c(=O)n(C)c(SCC(=O)Nc3ccccc3C)nc2s1	-17.1%	9.28µM*	15.0%	?	nt	-4.7%
SMILES	VACV Venus inh	Pf growth 96h	HCV inh	Pf growth 48h	NS1 function inh	Vaccinia mCherry
O=C(Nc1ccc(Cl)cc1)N1CC2CC(C1)c1cccc(=O)n1C2 (configuration not stated)	3.8%	28.7%	13.1%	8.3%	-15.9%	i
O=C(CCS(=O)(=O)c1ccc(Cl)cc1)Nc1nnc(-c2cccs2)o1	?	3.1%	1.5%	?	nt	?
Cc1ccc(-n2c(C)c(C)c3c(NCCN(C)C)ncnc32)cc1	nt	3.2%	?	-0.2%[0.00184 µM]	3.4%	nt
Cc1ccc(NC(=S)N(Cc2cccs2)Cc2cc3cccc(C)c3[nH]c2=O)cc1	-10.4%	7.38µM*	-6.3%	-27.8%	11.8%	-11.3%
Cc1ccc2nc(/C(C#N)=C\c3cc(C)n(-c4cccc([N+](=O)[O-])c4)c3C)[nH]c2c1	nt	3.29µM*	2.24µM*	nt	17.8%	nt
O=C(c1ccc(NS(=O)(=O)c2cccs2)cc1)N1CCCCC1	-21.6%	-2.4%	2.82µM*	15.6%	-3.3%	-26.8%
Cc1ccccc1CSc1nnc2[nH]c(=O)cc(C)n12	-9.6%	nt	nt	nt	nt	i
COc1ccc(Cl)cc1C(=O)Nc1ccc(S(=O)(=O)N2CCCC2)cc1	-6.7%	nt	10.8%	39.9%	3.0%	-8.1%
COc1ccc2[nH]c(C)c(CCN(Cc3cccs3)C(=S)Nc3ccccc3)c2c1	?	0.415µM*	?	0.828µM*	?	-21.7%
CCOc1ccc(S(=O)(=O)N2CCN(C(=O)c3ccc(-n4cncn4)c([N+](=O)[O-])c3)CC2)cc1	-24.5%	?	11.2µM*	-13.6%	nt	-13.0%
Cc1ccc(N(C(=O)c2snc(C(N)=O)c2N)C(C(=O)NCC2CCCO2)c2ccc(C)o2)c(C)c1 (configuration not stated)	-3.5%	?	?	?	5.5%	-3.4%
CCN(CC)C(=O)CSc1nc2c(sc(=S)n2-c2ccccc2)c(=O)n1-c1ccccc1OC	-10.8%	-0.5%	?	8.28µM*	15.5%	-11.7%
O=c1oc(/C=C/c2ccco2)nc2sc3c(c12)CCC3	0.5%	51.9%	11.9%	7.7%	-12.2%	-5.0%
CCOC(=O)C1=C(CSc2nc(-c3ccncc3)ccc2C#N)OC(N)=C(C#N)C1c1cccnc1 (configuration not stated)	-8.9%	?	6.7%	13.1µM*	6.7%	-14.6%
C[n+]1ccc(/C=C/c2ccc([N+](C)(C)C)cc2)c2ccccc21	458.1%	nt	nt	nt	nt	i
O=C(NNC(=O)c1ccc2c(=O)n3c(nc2c1)CCC3)c1ccc(F)cc1	-2.1%	84.5%	-1.2%	62.6%	nt	-13.8%
O=C(c1cc2ccccc2cc1O)N1CCCC1	nt	-6.5%	6.0%	1.2%	-0.2%	nt
CCc1ccccc1NC(=O)C(CC)Sc1nc2cc3c(cc2c(=O)n1Cc1ccco1)OCO3 (configuration not stated)	nt	i	?	15.4%	11.9%	nt
Cc1cc(C)nc(N2CCN(C(=O)c3ccc(S(=O)(=O)N4CCCCCC4)cc3)CC2)n1	-6.5%	-15.9%	11.2µM*	-4.2%	5.9%	-15.2%
